DT40 TDP1 no CPT: qHTS for Inhibitors of human tyrosyl-DNA phosphodiesterase 1 (TDP1): qHTS in cells in absence of CPT. DT40 Tdp1-/- hTDP1 cells, no CPT, ATP luminescence, 48 h. Potency, µM (titrated, usually from 46.2 µM), for the others: top-dose activity change, negative = growth inhibition, usual class: inhibitors. 420,000 compounds, 15% hits. AID 686978, 2013; note: potency is the fitted concentration of half-maximal effect; nearly all actives have a fitted effect of over 55% in size
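Chicken DT40 Tdp1-/- cells complemented with human TDP1, screened without camptothecin (DMSO vehicle only), 400 cells/well. Compounds pin-transferred, cells incubated at 37 °C for at least 48 hr. Growth read as ATP-dependent luminescence (CellTiter-Glo, 30 min at RT).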
HT1080-NT tox: kills 2HG-producing HT-1080-NT fibrosarcoma cells | AID 686970 | 360,000 compounds, 1.6% hits | HT-1080-NT fibrosarcoma viability, CellTiter-Glo ATP luminescence, 48 h | Potency, µM (highest dose often 46.1 µM), for inactives: top-dose activity, negative = less viability, hits mostly cytotoxic;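 note: NT is the 2HG producing partner of a matched IDH1 knockdown line; potency is the fitted concentration of half-maximal effect; 0% = DMSO-treated cells and -100% = media-only wells without cells; nearly all actives have a fitted effect of over 55% in size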
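Toxicity toward the 2HG-producing NT line was scored as %Activity, normalised to DMSO and no-cell wells, from CellTiter-Glo luminescence after 48 hours' treatment.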
DT40 TDP1 CPT: DT40-hTDP1 cell growth loss with CPT. 420,000 compounds, 12% hits. Potency, µM (titrated, usually from 46.2 µM), for the others: top-dose activity change, negative = growth inhibition, usual class: inhibitors. chicken DT40 Tdp1-/-;hTDP1 cells + 20 nM CPT, ATP luminescence, 48 h; note: potency is the fitted concentration of half-maximal effect; nearly all actives have a fitted effect of over 55% in size
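Cell growth measured by CellTiter-Glo luminescence after a minimum 48 h, 37 C compound exposure with 20 nM CPT in Tdp1-knockout DT40 cells stably expressing hTDP1, seeded 400/well; qHTS titration format.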
IL-1B inflam inh: inhibitors of inflammasome signaling (IL-1 beta secretion); THP-1 LPS/ATP IL-1B secretion, AlphaLISA, 16 h; stronger effect = lower value; activity change, % at 57.5 µM; 360,000 compounds, 4.7% hits; AID 743279; in the data active = activity change below about -50%; inconclusive = mostly about -30% to -49%
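Secreted IL-1B measured by AlphaLISA bead assay after 16 h compound exposure of THP-1 cells; compounds (final up to 57.5 uM) added 1 h before LPS (250 ng/mL) and ATP (1.25 mM) stimulation; lower signal means less secretion.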
HT1080 IDH1KD tx: toxicity to HT-1080 IDH1 knockdown cells (counter line). 360,000 compounds, 2% hits. AID 686971. Potency, µM (doses to about 46.1 µM), without a hit: at the highest dose activity, negative = toxicity, usual class: cytotoxic. HT-1080 IDH1 knockdown viability, ATP luminescence, 48 h;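 note: potency is the fitted concentration of half-maximal effect; 0% = DMSO wells and -100% = cell-free medium wells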
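% activity derives from luminescence (CellTiter-Glo), normalised to DMSO and no-cell wells. HT-1080-IDH1KD cells, 750/well, had 48 h compound exposure at 37 °C.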
Numbers without * were called inactive; i = inactive; ? = inconclusive; nt = no result given; [ ] = remark or other dose. An excerpt weighted towards active compounds, which were near 19% of everything screened. Unless noted, calls come from the whole dose curve; as a rule, active = well fitted curve in the direction sought with a large enough effect; inconclusive = small, poorly fitted or top-dose-only effect, or another doubt; inactive = no such curve, though single readings can be large; an effect the other way counts as inactive or inconclusive. Unless noted, % is set by controls: 0 for no effect and ±100 for the full control effect.

SMILES | DT40 TDP1 no CPT | HT1080-NT tox | DT40 TDP1 CPT | IL-1B inflam inh | HT1080 IDH1KD tx
CCOc1ccccc1C(=O)OC(C)C(=O)Nc1ccc(S(=O)(=O)N2CCCC2)cc1 (stereo not given) | ? | 1% | -23% | -15 | 0%
COc1ccc(NC(=O)CN(C)C(=O)C(C)Oc2ccc(Br)cc2)cc1 (stereo not given) | -18% | -1% | 0% | -6 | 2%
COc1ccc(-c2csc(C(C)(NC(C)=O)c3ccccc3)n2)cn1 (stereo not given) | ? | 11% | ? | -4 | 2%
Cc1nn(Cc2c(F)c(F)c(F)c(F)c2F)c(C)c1NC(=O)c1nn(C)cc1[N+](=O)[O-] | -17% | -11% | ? | 36 | -22%
Cc1cccc(C)c1NC(=O)C1CCCN1C(=O)NCc1ccccc1 (stereo not given) | 0% | 12% | 7% | 15 | 7%
CC[N+](C)(C)CC/C=C1/c2ccccc2Sc2ccc(Cl)cc21 | -6% | 10% | 7% | nt | ?
O=[N+]([O-])c1ccc(N2CCN(c3ccccc3O)CC2)c(Cl)c1 | 23µM* | -20% | 21µM* | ? | -25%
COC(=O)c1ccc(Cn2cnc3nc4c(cc3c2=O)CCCC4)cc1 | 9% | nt | 3% | nt | nt
O=[N+]([O-])c1ccc(S(=O)(=O)CC(CN2CCOCC2)N2CCOCC2)cc1 (stereo not given) | ? | -13% | ? | -74* | -8%
Cc1noc(/C=C/c2ccco2)c1S(=O)(=O)N1CCC(C(=O)N2CCc3ccccc3C2)CC1 | 18µM* | -15% | 21µM* | ? | -17%
CCOC(=O)C1=C(O)C(=O)NC(c2ccccc2)=C(OC2CCCCC2)C1 | 23µM* | -10% | ? | 12 | -10%
COCc1cc(C)nc2c1C(=O)NC(c1ccc(F)cc1)N2Cc1ccccc1 (stereo not given) | -16% | nt | -7% | nt | nt
COc1cc2ncnc(NCc3ccc(C)cc3)c2cc1OC | 23µM* | 3% | ? | -1 | -13%
COc1cc(-c2cc(C(=O)Nc3ccc(S(N)(=O)=O)cc3)c3ccccc3n2)cc(OC)c1OC | 3.7µM* | -10% | 4.1µM* | ? | -1%
Cc1cc(C)c(CN2CCC(n3nccc3NC(=O)c3ccccc3Cl)CC2)cc1C | ? | ? | 15µM* | i | ?
COc1ccc(-c2csc(NC(=O)C3CCCO3)n2)cc1 (stereo not given) | 21µM* | 7% | ? | 21 | 16%
COc1ccc2c(c1)OC[C@H]1[C@H]2N2C(=O)c3ccccc3NC(=O)[C@@]2(C)[C@H]1c1ccccc1 | ? | ? | ? | -78* | ?
OC(c1ccc(F)c(F)c1)c1ncc(-c2ccc(Cl)cc2)[nH]1 (stereo not given) | ? | ? | ? | 22 | ?
COc1ccc(CCNC(=O)CSc2nc(-c3ccc(F)cc3)cc(C(F)(F)F)n2)cc1OC | ? | nt | 18µM* | nt | nt
CN(CC(=O)NC1(C)CCS(=O)(=O)C1)S(=O)(=O)c1ccc(Cl)cc1 (stereo not given) | 0% | 6% | 13% | 0 | 8%
Cc1cc2c(ccc3[nH]onc32)n1 | ? | -13% | -25% | -60* | -4%
Cc1cccc(NC(=O)Cn2c(=O)n(CC3CCC(C(=O)NCCc4ccccc4)CC3)c(=O)c3ccccc32)c1 (stereo not given) | ? | nt | 18µM* | nt | nt
COc1ccc(-c2cc(C(=O)N(C)CC(=O)Nc3ccccc3C(F)(F)F)c3ccccc3n2)cc1OC | 4.1µM* | ? | 21µM* | -16 | -28%
O=C(CSc1nnc(-c2ccc3c(c2)OCO3)o1)Nc1ncc(Cl)cc1Cl | 21µM* | ? | 21µM* | -4 | ?
CCC(/C=C1\Sc2ccc(OC)cc2N1CCO)=C\c1sc2ccc(OC)cc2[n+]1CCO | 5.2µM* | ? | 3.3µM* | -113* | ?
SMILES | DT40 TDP1 no CPT | HT1080-NT tox | DT40 TDP1 CPT | IL-1B inflam inh | HT1080 IDH1KD tx
CN(C)CCOc1ccc2ccccc2c1 | -17% | 5% | -10% | 3 | 7%
CC(C)Cn1c(N)c(C(=O)COC(=O)CCc2nc3ccccc3s2)c(=O)n(C)c1=O | 15µM* | -20% | ? | 17 | -19%
CCC(=O)N1c2ccc(S(=O)(=O)N(CCO)Cc3ccccc3)cc2CC1C (stereo not given) | -20% | -10% | ? | 20 | -3%
Cc1onc(-c2c(F)cccc2Cl)c1C(=O)Nc1cccc2nsnc12 | 3.7µM* | -30% | 16µM* | ? | ?
COc1ccc(/C=C/c2nc(-c3ccccc3O)n[nH]2)cc1OC | ? | 4% | ? | -99* | 4%
N#Cc1ccsc1NC(=O)C1CCN(C(=O)c2ccc(Cl)cc2)CC1 | ? | -2% | ? | -1 | -14%
CSc1ccc(/C=C/C(=O)c2c(O)cc(C)oc2=O)cc1 | ? | 0% | -100% | -20 | 1%
CCNc1nc(NC(C)(C)C)nc(N(CC)n2cnnc2)n1 | -16% | 5% | -1% | 16 | 11%
C/C(=N\N(Cc1ccccc1)c1ccccc1)c1cccnc1 | ? | 1% | ? | -51* | -11%
CCCNC(=O)c1ccc2c(=O)c(O)c(-c3ccc(C)cc3)[nH]c2c1 | ? | -19% | ? | 72 | -27%
O=C(c1cccc(C(F)(F)F)c1)C1CCCN(C(=O)CCn2cnnn2)C1 (stereo not given) | -10% | 2% | 2% | 6 | 21%
O=c1oc2ccccc2nc1/C=C(O)/C=C/c1ccc(F)cc1 | 15µM* | 3% | 9.2µM* | -14 | 1%
Cc1cc(Br)ccc1SCC(=O)OCC(=O)Nc1ncc(C(F)(F)F)cc1Cl | -3% | 0% | -4% | 12 | 4%
CCC(=O)/C=C1/Sc2ccc(OC)cc2N1CC | ? | -5% | 10µM* | 0 | 1%[9.24 µM]
Cc1cccc(CN2CCN(C3CN(CCc4ccccc4)S(=O)(=O)C3)CC2)c1 (stereo not given) | ? | 5% | ? | 0 | -3%
NC(Cc1ccc(Cl)cc1)c1csc(Nc2ccc(C(F)(F)F)cn2)n1 (stereo not given) | 9.2µM* | ? | 9.2µM* | -67* | ?
Cc1ccc(/C(O)=C/c2nc3ccccc3oc2=O)cc1 | ? | -12% | -27% | nt | 23µM*
COc1ccc(CNC(=O)c2cnn3c(C)c(Cc4c(F)cccc4Cl)c(C)nc23)cc1 | 21µM* | nt | 12µM* | nt | nt
CC1(Cc2cc(Cl)ccc2C(F)(F)F)C(=O)Nc2cc(C(F)(F)F)ccc21 (stereo not given) | 15µM* | ? | 23µM* | 20 | 21µM*

Screening data as filed in PubChem BioAssay.
